# An excerpt weighted towards active compounds, which were near 4.5% of everything screened.
# dFosB activator: activators of delta FosB homodimer, primary screen, biochemical, fluorescence polarization, TAMRA-CDK5 oligo, single point; purified delta FosB; percent of positive-control signal above neutral wells; 340,000 tested, 0.99% active; activation, % at 25 µM;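 active means mean activation above about 17%, with every replicate also reaching it, limit read from the data, passing the limit was not always enough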
# Target sequence (P13346 whole entry, looked up): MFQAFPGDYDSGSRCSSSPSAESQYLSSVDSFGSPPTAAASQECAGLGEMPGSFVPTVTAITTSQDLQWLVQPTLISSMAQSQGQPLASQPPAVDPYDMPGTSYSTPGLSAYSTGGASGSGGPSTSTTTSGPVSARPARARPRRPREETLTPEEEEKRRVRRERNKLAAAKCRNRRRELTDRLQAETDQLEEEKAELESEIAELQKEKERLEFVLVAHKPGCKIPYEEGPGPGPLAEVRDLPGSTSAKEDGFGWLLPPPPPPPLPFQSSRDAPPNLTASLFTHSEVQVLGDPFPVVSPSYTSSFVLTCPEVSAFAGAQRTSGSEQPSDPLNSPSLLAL
# TPT1 inh: Candida albicans TPT1 enzyme inhibitors, primary screen, biochemical, fluorescence polarization; tRNA 2'-phosphotransferase TPT1 (Candida albicans SC5314); recombinant caTPT1, FP RNA substrate dephosphorylation; inhibition, % at 5 µM; 300,000 tested, 0.81% active;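 active means inhibition above the mean of all tested compounds plus 3 SD, set per screening campaign, cut at about 24% in these data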;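 further: plate controls were DMSO alone for no effect and ferristatin control at 100 nM for full effect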
# ZTA counter: ZTA (EBV) inhibition in EBNA-1 counter-screen. P03206. ZTA-DNA binding, fluorescence polarization. inhibition, % at 11 µM. 320,000 tested, 0.15% active. AID 2234; in the data active means inhibition above about 33%
# Rpn11 inh: Rpn11 (PSMD14) deubiquitinase inhibitors, primary screen, biochemical, fluorescence polarization, uHTS; human 26S proteasome, Ub4-pepOG fluorescence polarization; 20S core pre-blocked with epoxomicin; inhibition, % at 20 µM; 360,000 tested, 0.59% active;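 active means inhibition at 20 µM, scaled to each plate's controls, above about 33%, limit read from the data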
# Target sequence (O00487 whole entry, looked up): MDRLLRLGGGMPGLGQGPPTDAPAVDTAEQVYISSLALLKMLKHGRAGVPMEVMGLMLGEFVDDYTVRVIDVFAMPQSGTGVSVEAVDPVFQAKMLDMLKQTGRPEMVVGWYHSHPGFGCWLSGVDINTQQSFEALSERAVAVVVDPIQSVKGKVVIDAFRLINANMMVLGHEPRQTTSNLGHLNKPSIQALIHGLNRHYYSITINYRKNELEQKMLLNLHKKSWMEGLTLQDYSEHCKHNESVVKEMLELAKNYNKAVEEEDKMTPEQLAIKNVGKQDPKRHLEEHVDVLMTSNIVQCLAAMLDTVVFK
# EBNA-1 inhibitor: EBNA-1 DNA-binding inhibitors, primary screen, biochemical, fluorescence polarization; AID 1950, 2009; 300,000 tested, 0.34% active; inhibition, % at 14.8 µM; in the data active means inhibition above about 28%
# GRIN3A LBD mod: binders of NR3A ligand-binding domain, primary screen, biophysical, differential scanning fluorimetry, uHTS. Glutamate receptor ionotropic, NMDA 3A (GRIN3A) ligand-binding domain. NR3A LBD differential scanning fluorimetry, Tm shift; 0% = protein alone, 100% = glycine-bound protein. Tm shift relative to glycine control, % at 25 µM. 340,000 tested, 2.5% active;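 active means melting temperature shift of at least 10% of the positive control shift, at one fixed dose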
# * hit, by the source's call; ? = inconclusive; . = no result given.
SMILES,dFosB activator,TPT1 inh,ZTA counter,Rpn11 inh,EBNA-1 inhibitor,GRIN3A LBD mod
COc1ccc(-c2nn(-c3ccccc3)cc2C(=O)N(C)CC(=O)Nc2cccc(F)c2)cc1,-16.7,.,-4.4,7.2,.,11.3*
COc1ccc(Cl)cc1C(=O)Nc1ccc(S(=O)(=O)N2CCCC2)cc1,3.9,-2.3,-14.4,0.6,10.3,19.6*
O=C(COC(=O)c1ccc2[nH]c3c(c2c1)CCCC3)Nc1ccccc1,14.4,-1.1,-12.0,-2.7,4.3,21.6*
O=C(O)C(Cc1ccccc1)N1C(=O)/C(=C/c2ccccc2)SC1=S (stereo unspecified),-3.6,-2.3,24.3,-5.1,19.7,11.5*
CCOC(=O)C1=C(C)N=c2s/c(=C/c3cccc([N+](=O)[O-])c3O)c(=O)n2C1c1cc(OC)c(OC)c(OC)c1 (stereo unspecified),-5.5,4.6,-12.9,2.0,-10.7,2.1
COc1cc(/C=C2\SC(=Nc3ccc(O)cc3)NC2=O)cc(OC)c1OC,.,0.4,-9.0,.,-7.1,-5.1
COc1ccccc1-c1cncc(NC(C)=O)n1,.,.,.,3.2,.,.
COc1cccc(NC(=O)CSc2nc3ncc(Br)cc3[nH]2)c1,?,-1.9,1.1,3.3,-1.1,0.1
O=C(Nc1c2c(nn1-c1ccc(F)cc1)CS(=O)(=O)C2)c1ccc(Br)o1,-7.6,-1.1,-5.2,-6.2,13.7,-1.4
CCCCCCn1c(=O)c(-c2ccccc2)c(O)c2ccccc21,-0.3,-2.5,-0.6,0.2,-5.0,12.2*
Cc1ccc(S(=O)(=O)N2CCN(C(=O)c3cc(S(=O)(=O)N4CCOCC4)ccc3Cl)CC2)c(C)c1,-10.9,.,.,-0.4,.,12.0*
CCNc1c(NS(=O)(=O)c2ccc(OC)c(Cl)c2)c(=O)oc2ccccc12,2.4,0.1,-6.7,1.2,10.2,-1.6
O=C(NC(=S)Nc1nc(-c2ccccc2)cs1)c1ccco1,-3.7,-0.8,-22.3,-5.5,0.3,15.7*
CCn1c(CSCc2ccc(Cl)cc2)nnc1SCC(=O)Nc1cccc(C(=O)O)c1,-7.6,0.0,12.9,-3.7,1.6,2.4
O=C(Nc1ccc2c(c1)C(=O)OC2)c1ccccc1Cl,-8.2,-1.2,-16.5,-8.0,-0.3,-0.4
Cc1ccc(-n2c(SCC(N)=O)nc3c(c2=O)C2(CCCC2)Cc2ccccc2-3)cc1,-23.8,-2.8,-13.0,-0.4,-10.5,13.1*
Oc1ccccc1-c1nc(NC2CCCC2)c2ccccc2n1,-10.7,-1.9,-4.7,16.2,-13.8,19.0*
S=C(NCc1ccccc1)NCc1cccc(CNC(=S)NCc2ccccc2)c1,-2.7,-1.3,12.4,-2.0,2.8,19.9*
COc1cc(Cl)ccc1OC1(C)CCN(Cc2ccc(-c3ccccn3)cc2)C1 (stereo unspecified),.,.,.,3.8,.,.
O=C(/C=C/c1cccc([N+](=O)[O-])c1)Nc1cccc(NC(=O)c2cccs2)c1,-1.1,-0.6,-18.9,3.9,-18.6,10.7*
Cc1cccc(C(=O)Nc2cccc(C(=O)Nc3cc(C)ccn3)c2)c1,-13.5,-1.6,6.3,-0.6,-4.2,1.1
COc1ccc(NC(=O)O/N=C/c2ccc(Br)cc2)cc1,-4.1,-1.6,8.3,8.0,6.8,34.1*
Cc1c(Cl)cccc1NC(=O)COC(=O)CCc1nc2ccccc2n1-c1ccccc1,-3.0,-3.7,-4.9,-1.8,3.3,24.7*
COc1cc(C(O)c2nc(-c3ccc(N(C)C)cc3)cs2)ccc1F (stereo unspecified),.,.,.,-5.1,.,.
Cc1ccc(CN2CCC(n3nccc3NC(=O)CCOc3ccccc3)CC2)cc1C,-4.5,-0.5,-5.8,0.4,-10.4,1.4
SMILES,dFosB activator,TPT1 inh,ZTA counter,Rpn11 inh,EBNA-1 inhibitor,GRIN3A LBD mod
Cc1c(C(=O)Nc2ccc(OCc3ccccc3)cc2)cccc1[N+](=O)[O-],2.7,-3.9,-6.7,3.7,3.2,-9.3
Cn1c(N=Nc2ccccc2)nc2ccccc21,5.8,-0.9,-0.7,-8.6,-1.6,-1.8
Cc1ccc(C)c(NC2=C(Cl)C(=O)OC2OC(C)C)c1 (stereo unspecified),-5.0,-1.9,-4.1,-6.3,0.2,-0.9
Cc1ccc(NC(=O)N2CCCC2C(=O)Nc2ccc3c(c2)OCCO3)cc1 (stereo unspecified),-7.0,-3.6,-0.8,-0.3,-10.6,0.4
COc1ccc(-c2cc(C(F)(F)F)nc(SCC(=O)Nc3sc4c(c3C#N)CCC4)n2)cc1,-1.9,0.5,-14.2,5.0,-1.3,4.7
CCOC(=O)c1c(NC(=O)CSc2nnnn2-c2ccccc2)sc2c1CCC(C)C2 (stereo unspecified),0.6,1.4,10.8,-8.4,1.5,16.8*
Cc1ccc(-n2nc3c(N4CCC(C(=O)NCc5ccccc5C)CC4)nnc(C)c3c2C)cc1,28.4*,15.5,-6.2,.,-4.8,0.0
N=C1S/C(=C\c2ccccc2F)C(=O)N1c1ccc(F)cc1,7.7,3.3,3.4,10.5,1.4,10.8*
NS(=O)(=O)c1ccc(N/N=C/c2cn(-c3ccccc3)nc2-c2ccccc2)c([N+](=O)[O-])c1,-7.4,4.0,17.2,6.7,10.1,7.4
COc1ccc(C(=O)NCc2nnc(SCC(=O)NCc3ccc(F)cc3)o2)cc1,-6.6,-6.7,-14.1,2.7,10.6,11.2*
O=S(=O)(Nc1nc2ccccc2nc1NCC1CCCO1)c1cc(Cl)ccc1Cl (stereo unspecified),-12.9,-0.4,8.0,-3.3,8.1,-1.6
COc1ccc(/C=C2/SC(=S)N(CCCC(=O)Nc3ccc(O)cc3)C2=O)cc1,-4.2,-1.8,2.1,-10.9,3.7,13.5*
CCc1nnc(NC(=O)CN2CCOCC2)s1,2.3,2.3,8.0,3.8,1.5,13.7*
O=C(CSc1ccc(Cl)cc1)OCc1nnc(-c2ccccc2)o1,-0.5,-5.8,9.3,-0.8,5.4,18.7*
O=C(Cc1cccs1)Nc1nc2c(ccc3ccccc32)s1,-0.4,9.2,-8.5,3.9,-20.3,10.8*
CC(=O)Nc1ccc(/C=N/OCC(=O)Nc2ccc(C)cc2)cc1,3.3,2.6,-3.3,8.4,4.5,-4.8
Cc1cccc(C2=NN(c3ccccc3)[C@H](CO)[C@H]2c2ccc(Cl)cc2)c1,-16.0,.,.,20.1,.,22.7*
CC(C)c1ccc(-c2cc(C(=O)N3N=C(C(F)F)CC3(O)C(F)F)c3ccccc3n2)cc1 (stereo unspecified),-5.1,-0.9,-6.5,-6.3,9.9,34.7*
O=[N+]([O-])c1ccc(Nc2ccc(Cl)cc2)nc1,0.5,-1.6,13.3,4.4,12.4,11.3*
Clc1ccc(N/N=C/c2ccncc2)cc1Cl,1.2,-1.9,5.5,-4.6,10.6,12.1*
Cc1ccc(-c2cc(C(=O)NCCN3CCOCC3)c3ccccc3n2)o1,-2.7,-3.5,-9.8,-0.2,7.3,1.5

# Bioassay records deposited in PubChem BioAssay by several laboratories.
